Source: the supplement of paper PMC9844399
Counter-ions that a name gives are not always drawn.

Tested on: HeLa
Test: nuclear count per well, robust Z-score vs DMSO; higher = more cells (less toxicity)
Details: 10 µM; 6 h
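Further: Hoechst-stained nuclei counted by automated confocal imaging of four fields per well in 384-well plates, with the robust Z-score based on the per-plate DMSO median and robust SD.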

SMILES | nuclear count per well
CCOC(=O)CC(SP(=S)(OC)OC)C(=O)OCC (stereo unspecified) [Malathion] | 0.119
CCCCC[C@@H](/C=C/C=C\CCCCCCCC(=O)O)OO | 0.158
C[C@H]1CCCC(=O)CCC/C=C/c2cc(O)cc(O)c2C(=O)O1 [Zearalenone] | -0.212
CO[C@H](C/C=C\C=C\CC/C=C/C[C@H](C)/C=C/C(=C\C(=O)O)CC(=O)O)/C(C)=C\C=C(/C)C(=O)O [Bongkrekic acid] | -1.5
C=C1C/C(=C/C)C(=O)O[C@@H]2CCN3CC=C(COC(=O)[C@]1(C)O)[C@H]23 [Seneciophylline] | 0.668
CC1=C2C(=O)[C@H]3[C@@H](CC=C4C[C@@H](O)CC[C@@]43C)[C@@H]2CC[C@]12O[C@@H]1C[C@H](C)CN[C@H]1[C@H]2C [Jervine] | -0.146
CC1=C[C@H]2O[C@@H]3[C@H](O)C[C@](C)([C@@]2(CO)[C@H](O)C1=O)[C@]31CO1 [Deoxynivalenol] | -4.53
O=C(NCCN1CCC2(CC1)C(=O)NCN2c1cccc(F)c1)c1ccc(F)c(F)c1 [ML 298 hydrochloride] | 1.21
NC(=O)C[S+]([O-])C(c1ccccc1)c1ccccc1 (stereo unspecified) [Modafinil (Schedule Iv)] | -0.00789
COc1ccc(C(=O)O[C@H]2CC[C@@]3(C)[C@@H]4CC[C@H]5[C@]6(O)C[C@H](O)[C@@]7(O)[C@@H](CN8C[C@@H](C)CC[C@H]8[C@@]7(C)O)[C@]6(O)C[C@@]53O[C@]24O)cc1OC [Veratridine] | 0.0974
C#CCN(C)C(C)Cc1ccccc1 (stereo unspecified) [Deprenyl] | 0.44
